Source: PubChem
Hits are enriched below; roughly 9% of the tested compounds scored in any of these assays.
12-LOX inh: inhibitors of human 12S-lipoxygenase ALOX12; P18054; purified 12hLO, xylenol orange hydroperoxide absorbance; Potency, µM (highest dose often 108 µM), for the others: at the highest dose activity change, negative = inhibition, usual class: inhibitors; 580,000 compounds, 1.1% hits; note: % is set by controls: 0 for no effect and ±100 for the full control effect
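Hydroperoxide product was detected by ferrous iron/xylenol orange as the 573 to 405 nm absorbance ratio. Arachidonic acid at 40 uM (final) was turned over for 30 min at room temperature by 150 nM human 12hLO, pH 7.0 Hepes buffer, after 15 min compound preincubation.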
HP1b binding inh: blocks HP1-beta chromodomain binding to methylated histone tails; Potency, µM (titrated, usually from 114 µM), for the others: top-dose activity change, negative = inhibition, most hits filed as inhibitors; P83916; AlphaScreen HP1-beta / biotin-H3K9me3 peptide binding; 390,000 compounds, 0.56% hits; AID 540317; note: nearly all actives have a fitted effect of over 70% in size
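Compound inhibition of the preformed complex between 50 nM HP1-beta and 50 nM biotinylated H3K9me3 peptide was read by AlphaScreen. Buffer was PBS pH 7.4 with 0.01% Tween-20. Incubations ran 30 min at room temperature, with 10 ug/mL donor/acceptor beads.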
BAZ2B block: blocks human BAZ2B; AlphaScreen BAZ2B-H3K14Ac peptide displacement; Potency, µM (top dose mostly 114 µM), for the others: at the highest dose activity change, negative = inhibition, usual class: inhibitors; 360,000 compounds, 4.4% hits; AID 504333; note: % is set by controls: 0 for no effect and ±100 for the full control effect; nearly all actives have a fitted effect of over 60% in size
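Multi-concentration screen (max 110 uM) measuring displacement of acetylated histone H3 peptide from BAZ2B by AlphaScreen, using 50 nM protein, 50 nM peptide and 10 ug/mL streptavidin donor plus Ni-chelate acceptor beads.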
G9a block: G9a (human) methyltransferase inhibition; Q96KQ7; AID 504332; 350,000 compounds, 8.8% hits; Potency, µM (top dose mostly 102 µM), without a hit: at the top dose activity, negative = inhibition, most hits filed as inhibitors; G9a H3K9 monomethylation, AlphaScreen, 2 h; note: % is set by controls: 0 for no effect and ±100 for the full control effect; nearly all actives have a fitted effect of over 75% in size
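Compounds were preincubated with 20 nM G9a for 15 min, after which biotinylated H3K9 peptide (500 nM) and SAM (20 uM) started a 2 h room-temperature reaction. Monomethylated product was quantified by antibody-based AlphaScreen chemiluminescence.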
PLK1 PBD inh: blocks phosphopeptide binding to human PLK1 polo-box domain | P53350 | Plk1 PBD binding of FITC phosphopeptide, fluorescence polarization | Potency, µM, inactives show max response, negative = inhibition, hits mostly inhibitors | 360,000 compounds, 2.8% hits; note: series mostly up to about 57 µM; % is set by controls: 0 for no effect and ±100 for the full control effect; nearly all actives have a fitted effect of over 65% in size
Target sequence (P53350 whole entry, looked up, the tested form may be a part): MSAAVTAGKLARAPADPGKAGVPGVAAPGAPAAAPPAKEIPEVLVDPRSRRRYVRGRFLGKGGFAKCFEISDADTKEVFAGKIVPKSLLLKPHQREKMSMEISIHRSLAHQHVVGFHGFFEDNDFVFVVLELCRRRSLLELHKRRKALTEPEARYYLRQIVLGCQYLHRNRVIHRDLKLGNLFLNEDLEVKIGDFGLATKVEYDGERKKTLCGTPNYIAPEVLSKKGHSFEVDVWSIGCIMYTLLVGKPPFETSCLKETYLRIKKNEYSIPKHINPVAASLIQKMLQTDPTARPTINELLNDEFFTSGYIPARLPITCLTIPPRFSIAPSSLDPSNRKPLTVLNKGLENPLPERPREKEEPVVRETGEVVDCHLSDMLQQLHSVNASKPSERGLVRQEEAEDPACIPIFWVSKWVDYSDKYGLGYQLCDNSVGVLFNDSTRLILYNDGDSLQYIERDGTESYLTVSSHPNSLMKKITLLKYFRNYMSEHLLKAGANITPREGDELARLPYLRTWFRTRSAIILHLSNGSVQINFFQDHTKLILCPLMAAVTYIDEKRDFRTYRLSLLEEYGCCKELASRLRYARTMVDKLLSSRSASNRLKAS
JMJD2A Tudor: blocks the human JMJD2A Tudor domain | Potency, µM (series often up to 114 µM), for inactives: at the highest dose activity change, negative = inhibition, actives largely listed as inhibitors | 390,000 compounds, 4.4% hits | AID 504339 | AlphaScreen JMJD2A-Tudor / H3K4me3 peptide binding | O75164; note: % is set by controls: 0 for no effect and ±100 for the full control effect; nearly all actives have a fitted effect of over 50% in size
Numbers without * were called inactive; ? = inconclusive; . = not tested or not shown; [ ] = dose if it differs, or a comment. Calls come from the whole dose curve; as a rule, active = well fitted curve in the direction sought with a large enough effect; inconclusive = small, poorly fitted or top-dose-only effect, or another doubt; inactive = no such curve, though single readings can be large; an effect the other way counts as inactive or inconclusive. Potency is the fitted concentration of half-maximal effect.

SMILES	12-LOX inh	HP1b binding inh	BAZ2B block	G9a block	PLK1 PBD inh	JMJD2A Tudor
COc1ccccc1Nc1nc(-c2ccc3c(c2)NC(=O)CO3)cs1	?	33%	-30%	?	-8%	-21%
CCCCNC(=S)Nc1ccc(OC)nc1	0%	-6%	-15%	56µM*	-23%	-9%
c1ccc(OCc2nn3c(Cn4cnc5ccccc54)nnc3s2)cc1	?	?	1%	?	24µM*	-35%
Cc1nc(CCNC(=O)Cc2ccsc2)no1	35µM*	.	.	.	.	.
Cc1cc(N2CCCC2)nc2ccc(NC(=S)NCCCN3CCC(C)CC3)cc12	-17%	7%	.	50µM*	3%	-32%
O=c1cc(-c2ccccc2)nc2nc(SCc3ccccc3)[nH]n12	-13%	3%	79µM*	-12%[12.7 µM]	-18%	?
Cc1nccn1CCCC(=O)N1C[C@@H](F)C[C@H]1CNC(=O)CC(C)C	0%	.	.	.	.	.
COc1ccc(C2C(C(=O)Nc3cc(C)on3)c3ccccc3C(=O)N2C)cc1OC (configuration not stated)	0%	14%	-3%	-21%	-8%	-30%
COCCN1C[C@H]2CN(Cc3ccc(C(=O)O)cc3)CCN2C1=O	28µM*	.	.	.	.	.
CC1=CC(C)(C)Nc2ccc(OC(=O)c3ccco3)cc21	?	-13%	50µM*	?	-8%	?
O=C(O)c1ccc2c3c(cccc13)C(=O)N(c1ccccc1)C2=O	-28%	?	56µM*	20µM*	?	?
CC(=O)C1=C(O)C(=O)N(c2ccc(S(N)(=O)=O)cc2)C1c1cccc([N+](=O)[O-])c1 (configuration not stated)	-8%	20%	-26%	50µM*	27µM*	-16%[11.4 µM]
CC1(C)CC(=O)C(C=Nc2cccnc2/N=C/C2=C(O)CC(C)(C)CC2=O)=C(O)C1	-26%	3%	0%	?	0%	-10%
CCN(c1ccccc1)S(=O)(=O)c1ccc(NC(=S)NC(=O)c2cccs2)cc1	?	-15%	-12%	5%[59 µM]	-12%	-27%
CC(=O)C1=C(O)C(=O)N(CCc2c[nH]c3ccccc23)C1c1cccc(O)c1 (configuration not stated)	?	-5%	?	?	-4%	79µM*
CC/C(=C\c1ccc(N(C)C)cc1)c1ccncc1	-5%	?	.	.	-12%	22µM*
Fc1ccccc1/C=C1\CCCC2=C1Nc1nnnn1C2c1ccccc1F (configuration not stated)	-17%	23%	-4%	50µM*	?	-25%
O=C(/C=C/c1ccccc1)Nc1cccnc1Cl	10%	41%	11%	21%	-15%	2%
CS(=O)(=O)N1CCC2(CC1)CN(C(=O)c1ccc(N)nc1)Cc1ccccc1O2	4%[6.33 µM]	.	.	.	.	.
Cc1ccc(S(=O)(=O)Nc2ccc(N(C)C)cc2)cc1	-4%	?	35µM*	-148%[59 µM]	-8%	56µM*
NS(=O)(=O)c1ccc(NS(=O)(=O)c2cccs2)cc1	14%	27%	6%	-33%[12.7 µM]	-4%	-8%
Cc1ccc(C)c(C(=O)COC(=O)CNS(=O)(=O)c2ccccc2)c1	?	1%	4%	71µM*	?	-14%
CCC1CN(C(=O)Nc2ccccc2F)c2cc(C)ccc2O1 (configuration not stated)	-25%	73%	32%	-3%[59 µM]	.	37%
Nc1ccc2nc(CCc3ccccc3)[nH]c2c1	12%	-6%	?	7.9µM*	6%	?
O=C1CCCc2cc3c(cc21)CCCC3	1%	14%[57 µM]	.	.	-2%	14%
SMILES	12-LOX inh	HP1b binding inh	BAZ2B block	G9a block	PLK1 PBD inh	JMJD2A Tudor
CC(=O)Oc1ccc(C(=O)OCC(=O)c2c(N)n(C)c(=O)n(C)c2=O)cc1OC(C)=O	-13%	21%	-25%	50µM*	?	9%
Nc1ncccc1CN1CCC2(CC1)COCCN2C(=O)c1ccccc1	4%[176 µM]	.	.	.	.	.
O=C(O)c1cc(NS(=O)(=O)c2ccc(N3CCOCC3)c([N+](=O)[O-])c2)cc(C(=O)O)c1	-29%	38%	2%	-9%[59 µM]	-14%	6%[57.1 µM]
Cc1cc(Cn2nnnc2-c2ccncc2)cc(C)c1O	-11%	47%	-11%	35µM*	38µM*	-6%
CCOC(=O)C1(C#N)C(=O)CSC1=Nc1ccccc1Cl (configuration not stated)	-27%	.	.	.	-9%	.
Nc1nc(=S)ss1	?	?	.	.	24µM*	-10%
O=C(O)c1ccc(N=Nc2c(O)[nH]c3ccccc23)cc1	-39%	8%	?	.	-7%	-33%
CCCC(=O)Nc1ccc(C(=O)NNC(=S)NC(=O)c2cccs2)cc1	-10%	29%	1%	5%[0.0925 µM]	-19%	-24%
CCN(Cc1ccccc1)C(c1cc2ccc(C)cc2[nH]c1=O)c1nnnn1CCOC (configuration not stated)	?	15%	-31%	35µM*	-14%	-3%
CC1CCCC(C)N1CC(O)COCc1ccccc1F (configuration not stated)	-23%	?	?	-8%[2.33 µM]	-9%	50µM*
CC(=O)C1=C(c2ccccc2)NC(=O)NC1c1ccc(O)c(O)c1 (configuration not stated)	?	-17%	?	.	-3%	13µM*
O=C(c1ccc(F)cc1)[C@@H]1[C@@H](C(=O)c2ccccc2)[C@@]2(C(=O)Nc3ccccc32)[C@H]2c3ccccc3C=CN12	.	.	?	7.1µM*	.	.
CC(C)CSc1nc2c(c(=O)[nH]c(=O)n2C)n1CCCc1ccccc1	-6%	.	.	.	.	.
O=C(O)c1ccc(-n2nnnc2SCc2ccccc2Br)cc1	-7%	39%	6%	11%	7%	5%
O=c1c2cc(N3CCOCC3)ccc2[nH]c(=S)n1CCCN1CCCCCC1	-60%	20%	-5%	-12%[12.7 µM]	-7%	-1%
CC1CCN(C(=S)NC(=O)c2ccc(F)cc2)CC1	-26%	2%	.	.	-4%	-28%
Cc1ccc(N2C(=O)N(CC(=O)N(C)Cc3ccccc3)C(=O)C2C)cc1 (configuration not stated)	17%	22%	-23%	-12%[12.7 µM]	0%	-12%
